In all, about 68,000 compounds went through this assay and about 2,700 (4%) showed an effect of 50% or more. Many of the other results were omitted from the sample, so strong results are more common in it than they were.
test system: Plasmodium berghei; assay: Screen against P. berghei liver stage (PbLuc), transformed with Luciferase, at 2uM; type: functional, HepG2; settings: tested at 2 uM

SMILES	INHIBITION
COc1ccc2nnc(CCC(=O)Nc3nc4c(s3)CCCCC4)n2n1	48.59%
CCN(C(C)c1cccc(O)c1)S(=O)(=O)c1cccnc1 (stereo unspecified)	52.83%
CN1CCC2(COCc3cnc(N4CCOCC4)nc32)C1 (stereo unspecified)	18.97%
CC1CCN(C(=O)[C@H]2C[C@@H]3CCN(CC4CCOCC4)C[C@@H]3O2)CC1	-21.33%
CN(CCc1ccccc1)Cc1cc(C(=O)N2CCCC2(C)C)no1	61.89%
O=C(c1ccc2c(c1)CCC2)N1CCCCC1C1OCCO1 (stereo unspecified)	-44.52%
Cc1nnc(CN2C[C@H](NC(=O)C3CCOCC3)[C@@H](C(C)C)C2)s1	-29.43%
CCCc1n[nH]c(C2CN(CCCS(C)(=O)=O)CCO2)n1 (stereo unspecified)	2.1%
CCC(c1ccc(F)cc1)N1CCn2c(CO)nnc2C1 (stereo unspecified)	18.76%
O=C(c1nc(Cc2c[nH]c3ccccc23)no1)N1CCCC1	70.87%
CC(NC(=O)Cn1cccn1)c1ccc2c(c1)OCCO2 (stereo unspecified)	21.39%
CCN(C)S(=O)(=O)N1CCC(C(O)c2ccc(Cl)cc2)CC1 (stereo unspecified)	-11.41%
COc1ncc(CN2C[C@@H]3CC[C@@](O)(c4ccc(C)cn4)[C@@H]3C2)cn1	-2.21%
CCc1ccc2c(C3CN(S(C)(=O)=O)C3)ncn2c1	28.81%
COc1cccc(CC(=O)NC2CCCc3cn[nH]c32)c1 (stereo unspecified)	-1.29%
C=Cc1ccc(C(=O)N2CCCC(Nc3ccccc3)C2)cc1 (stereo unspecified)	43.86%
CCc1n[nH]c(C2CN(Cc3nnc(C4CCC4)o3)CCO2)n1 (stereo unspecified)	-45.21%
CCN(C(=O)c1cccc2c1OCO2)c1ccccc1	-0.15%
C=C(C)CN(CC)Cc1nc(C)no1	-12.44%
Cc1cccc(CN2CCC(C3Nc4ccccc4S(=O)(=O)N3)CC2)n1 (stereo unspecified)	7.38%
Cc1ccc(N2CC3(COCCN(Cc4ccncc4)C3)OCC2=O)s1 (stereo unspecified)	-37.34%
CNC(=O)[C@@H]1C[C@H](N)CN1S(=O)(=O)c1cc(Cl)c(Cl)s1	18.19%

SMILES	INHIBITION
COC(=O)c1ccc2ccn(CC3COCCO3)c(=O)c2c1 (stereo unspecified)	21%
Cc1cccc(C(=O)N2CCCCC2c2[nH]ncc2S(C)(=O)=O)c1 (stereo unspecified)	52.69%
CCOc1ccccc1NC(=O)CN(C)Cc1ccccc1Cl	55.73%
CCC(O)CN1CCN(C(=O)c2ccc(Cn3cccc3)cc2)CC1 (stereo unspecified)	-25.46%
O=C1Nc2ccccc2CC12CCCN2Cc1ccc(F)cc1 (stereo unspecified)	-0.14%
O=C(CN1C(=O)CCC1=O)N1CCOCC1	9.1%
Cc1ccc([C@]2(O)CC[C@H]3CN(Cc4cc(C)c(O)c(C)c4)C[C@H]32)nc1	13.65%
CS(=O)(=O)N1C[C@@H]2CC[C@H]1CN(Cc1ccncc1)C2	-56.9%
O=C1CCCC2=C1C(c1ccccc1Cl)C1C(=O)NN=C1N2 (stereo unspecified)	31.66%
COCc1ncc(-c2nccn2CCn2cnnc2)cn1	-0.15%
CC(C)(C)c1n[nH]c(C2CN(C(=O)CCC3CC3)CCO2)n1 (stereo unspecified)	60.31%
CN(C)c1ccc(CNC(=O)NCCc2ccccn2)cn1	11.2%
CC(SCC(=O)N(C)CC(=O)NC1CC1)c1ccccc1F (stereo unspecified)	-16.7%
CC(C)Nc1cccc(CNC(=O)N2CCCC2)c1	-24.87%
CC1COCCN1Cc1nc(Cc2ccccc2)no1 (stereo unspecified)	-23.37%
CC(C)(Oc1ccc(F)cc1)C(=O)NCc1ccco1	58.14%
Cc1noc(C)c1NC(=O)NC1CCN(C(=O)OC(C)(C)C)CC1	11.92%
CCC(O)Cn1nc(CCSC)nc1-c1ccc2[nH]ccc2c1 (stereo unspecified)	20.45%
O=S(=O)(NCc1ccc(S(=O)(=O)N2CCCC2)s1)c1ccc(Cl)c(Cl)c1	-7.01%
CCc1ccc(CN2CCN(c3cccc(OC)c3)C(=O)C2)nc1	-18.92%
CCCC(=O)N1CCC(c2nn(C)c(=O)n2-c2ccccc2)CC1	60.64%
CCCN(C)c1ccc(C(=O)Nc2c(C)nn(C(C)C)c2C)cc1	-17.64%

SMILES	INHIBITION
CCc1nnc2n1CCN(CC(=O)Nc1cc(C)nn1C)C2	12.81%
O=C1CC(c2ccc(O)cc2)c2sc(C(=O)O)c(-c3ccccc3)c2N1 (stereo unspecified)	20.4%
Cc1nc(CN(Cc2cccnc2)Cc2ccsc2)c[nH]1	2.76%
Cc1nc(C2CCCN(C(=O)CCn3ccccc3=O)C2)no1 (stereo unspecified)	47.23%
COCCCN1C(=O)CC(N2CCN(c3ccc(F)cc3)CC2)C1=O (stereo unspecified)	1.37%
Cc1cc(C)cc(N2CC(c3nnc(N)s3)CC2=O)c1 (stereo unspecified)	35.41%
CN(C)CCN1CCN(Cc2cccs2)Cc2cccnc21	31.96%
Cc1nc(CNCc2ccc(OC34CCCN(CC3)C4)cc2)n[nH]1 (stereo unspecified)	-2.62%
O=C1COC2(COCCN(c3ccccn3)C2)CN1c1cccc(F)c1 (stereo unspecified)	16.2%
O=C(c1ccc[nH]1)N1CCOCC2(C1)CN(c1ccccc1)C(=O)CO2 (stereo unspecified)	-15.09%
CCN(CC(=O)N(C)C)C(=O)c1ccc(-c2nc(C)cs2)cc1	53.81%
CS(=O)(=O)N1CC(c2n[nH]c3ncccc23)C1	31.98%
CSC(C)C(=O)NCc1ccnc(N2CCN(C)CC2)c1 (stereo unspecified)	22.29%
CCc1cc(NC2CCOCC2)n2nc(C)c(C)c2n1	-35.61%
COCC(=O)N1CCN(C(C)C(=O)NC(C)C)CC1 (stereo unspecified)	61.91%
Cc1ccc(-n2ccnc2)c(C(=O)NCCOCC2CCCO2)c1 (stereo unspecified)	51.4%
COCCNC(=O)[C@H]1CC[C@@H]2[C@@H](CCN2c2ncc(F)cn2)O1	31.65%
Cn1cc(CC2CC(=O)N(Cc3ccc(Cl)cc3)C2=O)cn1 (stereo unspecified)	29.4%
COC(=O)CCCNC(=O)Nc1ccccc1OC	-3.99%
Cc1nc(CN2C(=O)CC[C@@H]3[C@H]2CCN3C2CCOCC2)cs1	-6.68%
COCCCn1ccnc1-c1cnc(OC)nc1	-26.85%
CC(C)Nc1cccc(CNC(=O)N2CCC(N3CC=CC3)C2)c1 (stereo unspecified)	58.34%

SMILES	INHIBITION
CC(C)CN1CCC(C(=O)Nc2cc(C(F)(F)F)c[nH]c2=O)CC1	-68.89%
CC(=O)c1cccc(NS(=O)(=O)c2cc(C)c(C(=O)O)s2)c1	-18.41%
Nc1ncc(-c2csc(NC(=O)C[C@H]3COCCN3)n2)cn1	62.99%
CC[S+](CC)[c-]1c(=O)[nH]c(=O)n(CCc2ccc(F)cc2)c1=O	9.31%
CN(C)c1cc(CNC(=O)c2ccccc2S(C)(=O)=O)ccn1	-33.95%
CN(C)c1nccc(C2CN(c3cnccn3)CCO2)n1 (stereo unspecified)	57.47%
Oc1cc(C2CCCN(Cc3cccs3)C2)nc(-c2ccccn2)n1 (stereo unspecified)	30.29%
COc1ccccc1CN(Cc1cccnc1)Cc1c[nH]c(C)n1	55.29%
CCOC(=O)Cn1nnnc1-c1ccccc1	23.9%
COC1COC2(CCN(c3ccc(C#N)cc3)CC2)C1 (stereo unspecified)	-13.61%
CCCOc1cc(C)ccc1NC(=O)N(C)Cc1cnn(C)c1	-31.72%
CCn1cnnc1Cn1cccc(C(F)(F)F)c1=O	62.01%
CC(C)N(C)C(=O)C1CCC(=O)N(CCc2cccc(F)c2)C1 (stereo unspecified)	68.39%
CC(O)CNc1ccc(C#N)cc1C(F)(F)F (stereo unspecified)	25.48%
CCc1nc(C2CCCN2C(=O)c2ccc(N(C)C)nn2)no1 (stereo unspecified)	5.91%
CCc1oc(C(=O)NC(C)c2ncn[nH]2)cc1CN1CCCC1 (stereo unspecified)	38.24%
CC(C)N1CCC2(CC1)CN(C)C(=O)C[C@H]2C(F)(F)F	-24.39%
Cc1cnccc1CN1Cc2ccccc2OC2(CCC(CO)CC2)C1 (stereo unspecified)	19.76%
CCO[C@@H]1C[C@H]2CN(S(=O)(=O)c3cccs3)CCN2C1	-49.68%
CC1CCN(S(=O)(=O)c2cccn(CC(=O)NC3CCCC3)c2=O)CC1	-1.71%
Cc1cc(CN(C)C(=O)NCc2ccccn2)no1	26.62%
CN(C)Cc1ccc(C2CCCCN2C(=O)c2ncccc2O)cc1 (stereo unspecified)	56.16%

SMILES	INHIBITION
Cc1ncsc1CN(Cc1ccccc1)Cc1ncc[nH]1	-43.51%
CC(NC(=O)NCCCN(C)C)c1ccc2c(c1)CCC(=O)N2 (stereo unspecified)	2.08%
OC[C@H]1CN(Cc2c(Cl)cncc2Cl)C[C@H]1CN1CCOCC1	14.13%
CS(=O)(=O)N1C[C@H](C(=O)Nc2cccnc2)[C@@H]2CCO[C@@H]2C1	51.27%
Cc1ccc(CCNC(=O)Cn2nc(C)n(Cc3ccccc3)c2=O)o1	-9.48%
COCCN1C(=O)C[C@H]2[C@H]1CCN2Cc1ccccc1	-34.48%
CSCC(=O)N1CCCC(CCC(=O)N(C)CCc2ccccn2)C1 (stereo unspecified)	28.62%
COc1ccc(CNc2c(C)nn(C(C)C)c2C)cc1OC	-4.19%
Cn1cc(CN2CCCC(CCc3ccc(F)cc3F)C2)cn1 (stereo unspecified)	69.71%
Cc1cc(S(=O)(=O)Nc2cccc(OC(F)F)c2)sc1C(=O)O	68.61%
C1CCN(CCN2CCCCC2C2OCCO2)CC1 (stereo unspecified)	-26.04%
CSc1nsc(NC(=O)c2cc(C3CC3)nn2C)n1	-11.3%
O=C(c1nc(Cc2c[nH]c3ccccc23)no1)N1CCCCC1	-7.02%
CCC(=O)N1CCN(C(=O)CCn2cccn2)CC1	-27.69%
CC1CCN(c2ccc(=O)n(CC(=O)N(C)Cc3ccccc3)n2)CC1	-7.56%
CN1CCc2c(C#N)c(NCc3cccnc3)n3cnnc3c2C1	-48.47%
Cc1nc(-c2ccccc2)cc2nn(CC(N)=O)c(=O)n12	20.88%
CC(C)(C)c1nc(NS(=O)(=O)c2ccc(F)cc2)no1	-56.23%
